Results as given in ChEMBL document CHEMBL1157539, “Thousands of chemical starting points for antimalarial lead identification” (Nature, 2010).

What was measured:
Format in all cases: functional
[1] = test system: Plasmodium falciparum; test: GSK_TCMDC: Inhibition of Plasmodium falciparum 3D7 in whole red blood cells, using parasite LDH activity as an index of growth. Test compounds present at 2uM
[2] = test system: Plasmodium falciparum; test: GSK_TCMDC: Inhibition of Plasmodium falciparum Dd2 in whole red blood cells, using parasite LDH activity as an index of growth. Test compounds present at 2uM
[3] = test system: HepG2; test: GSK_TCMDC: Percent inhibition of human HepG2 cell line. Test compounds present at 10uM.

| Compound | Inhibition [1] [%] | Inhibition [2] [%] | Inhibition [3] [%] |
| --- | --- | --- | --- |
| CCCn1c(Sc2ccc(C#N)c([N+](=O)[O-])c2)nnc1-c1ccc(Cl)cc1 | 96 | 95 | 12 |
| CNC(=O)/C=C/c1cc(NC(=O)Nc2cc(C)nc3c(F)cccc23)ccc1OC | 98 | 70 | 0 |
| CN1CCN(c2ccc(CNc3ccc4ncc(-c5ccc(OC(F)(F)F)cc5)n4n3)cc2)CC1 | 94 | 87 | 13 |
| COc1cc(Nc2nccc(N3CCC(NC(=O)Nc4ccc5c(c4)OCO5)C3)n2)cc(OC)c1OC (stereo not drawn) | 96 | 74 | 9 |
| CCc1ccc(NC(=O)c2cccc(CN3CCCN(Cc4ccc(OC)cc4)CC3)c2)cc1.O=C(O)C(F)(F)F | 97 | 0 | 35 |
| O=C(c1cc2c(s1)-c1cccc(Cl)c1SC2)N1CCN(c2ccncc2)CC1 | 94 | 36 | 45 |
| CC1CN(c2cnn(Cc3ccc(NC(=O)Nc4cccc(C(F)(F)F)c4)cc3)c(=O)c2Cl)CC(C)N1.O=C(O)C(F)(F)F (stereo not drawn) | 86 | 31 | 0 |
| CC(C)(C)OC(=O)[C@H](CC(N)=O)NC(=O)c1ccc(-c2ccc(-c3nc4cc(C(F)(F)F)ccc4[nH]3)s2)cc1 | 94 | 88 | 62 |
| COc1ccc(C(=O)CCC(=O)N(CCC2CCCN2C)Cc2ccc(-c3ccc(CNCCc4ccc(S(C)(=O)=O)cc4)cn3)cc2)cc1F.O=C(O)C(F)(F)F (stereo not drawn) | 93 | 45 | 13 |
| CC1CCCC(Nc2noc(-c3sccc3Br)n2)C1 (stereo not drawn) | 100 | 99 | 7 |
| O=C(NCCc1ccccc1)N(Cc1ccc(-c2cccc(CN3CCNCC3)c2)cc1)C1CCN(Cc2ccccc2)CC1.O=C(O)C(F)(F)F | 90 | 29 | 27 |
| CSc1ccc(CN2CCC(NC(=O)c3ccc(-c4ccc(N(C)C)cc4)s3)CC2)cc1.O=C(O)C(F)(F)F | 86 | 26 | 30 |
| COc1ccc(N2CCN(CCCCNC(=O)c3ccc(NC(=O)c4ccc(Cl)cc4)cc3)CC2)c(C)c1 | 100 | 51 | 42 |
| COc1ccc(C(=O)NC(c2ccc(Cl)cc2Cl)c2cc(Cl)c3cccnc3c2O)cc1 (stereo not drawn) | 84 | 48 | 46 |
| CCOc1ccc(NC(=O)c2cn3nc(-c4ccc(OCC)cc4)cc3nc2C2CCNCC2)cc1.Cl | 100 | 39 | 36 |
| CCCCOC(=O)c1ccc(Nc2cc(C)nc3ccc(OC)cc23)cc1 | 100 | 96 | 4 |
| COc1ccc2nc(C)cc(Nc3ccc(Oc4ccc(Cl)cc4)c(Cl)c3)c2c1 | 100 | 100 | 48 |
| CC(=O)Nc1ccc(S(=O)(=O)NC2=NC(=N)N(OCc3ccc(Cl)c(Cl)c3)C(C)(C)N2)cc1 | 93 | 98 | 44 |
| Cc1ccc(C(=O)Cn2nc(-c3ccc(C)c(S(=O)(=O)N4CCCC4)c3)ccc2=O)cc1 | 94 | 70 | 0 |
| Cc1nc2c(-n3cc(Cn4ccnc4)c4ccccc43)ncnc2n1-c1ccc(Cl)cc1Cl | 89 | 29 | 16 |
| CCN(CC)CCOc1c(Cl)cc(Cl)cc1CNCCCNc1cc(=O)c2ccccc2[nH]1 | 97 | 6 | 11 |

| Compound | Inhibition [1] [%] | Inhibition [2] [%] | Inhibition [3] [%] |
| --- | --- | --- | --- |
| CCCN1CCN(Cc2ccc(-c3ccc(-c4nc5ccccc5[nH]4)s3)cc2)CC1 | 100 | 93 | 29 |
| CO/C(=C\C=C\c1cc2cc(Cl)c(Cl)cc2[nH]1)C(=O)NCCCN1CCN(c2cccc(Cl)c2)CC1 | 100 | 77 | 58 |
| Cc1ccc(O)cc1Nc1ccnc2ccc(-c3cccc(CNCCN(C)C)c3)cc12 | 100 | 46 | 0 |
| CCOC(=O)c1ccc(N2CCN(CCCNC(=O)/C(=C/C=C/c3cc4cc(Cl)c(Cl)cc4[nH]3)OC)CC2)cc1 | 93 | 72 | 39 |
| COc1cc(C=NN=c2cc(C)[nH]c3ccccc23)cc(OC)c1OC | 100 | 95 | 5 |
| CN(C)c1c(CNCCCCCCNCc2ccc3ccccc3c2N(C)C)ccc2ccccc12.CS(=O)(=O)O | 100 | 51 | 100 |
| COCCNCc1ccc(-c2cccc(CNc3ccc(OC)cc3)c2)cc1.O=C(O)C(F)(F)F | 94 | 2 | 16 |
| CC(C)Cc1cn(-c2nc(C(=N)N)cs2)c2cc(Cl)ccc12 | 100 | 98 | 98 |
| Cc1cccc2nc(-c3cccc(-c4cccc(NC(=O)c5ccoc5)c4)c3)[nH]c12 | 99 | 71 | 19 |
| FC(F)(F)c1ccc2[nH]c(-c3ccc(-c4cccc(CNCC5CCCO5)c4)s3)nc2c1.O=C(O)C(F)(F)F (stereo not drawn) | 99 | 99 | 37 |
| COc1ccc(O)c(Cc2cnc3nc(N)nc(N)c3c2C)c1.O=C(O)C(F)(F)F | 94 | 74 | 56 |
| O=C(O)C(F)(F)F.O=S(=O)(/C=C/c1ccccc1)N(Cc1ccc(-c2ccc(CNCCc3ccccn3)cc2)cc1)CC1CCCCN1 (stereo not drawn) | 100 | 97 | 46 |
| N=c1cc(C=Cc2ccc(O)cc2)[nH]c2ccccc12 | 100 | 14 | 15 |
| Cc1cccc2nc(-c3ccc(-c4ccc(NC(=O)C5CCN(C)CC5)cc4)cc3)[nH]c12 | 100 | 92 | 28 |
| Cl.ON=C1CCc2cc(-c3nc(-c4ccc(OCCN5CCCCC5)cc4)[nH]c3-c3ccncc3)ccc21 | 99 | 54 | 73 |
| CC(=O)Nc1ccc(CN(Cc2ccc(C)cc2)Cc2cccc(Oc3ccccc3)c2)cc1 | 84 | 87 | 34 |
| Cc1cccc2nc(-c3ccc(-c4ccc(NC(=O)NCc5ccccc5)cc4)s3)[nH]c12 | 93 | 8 | 79 |
| Cc1ccccc1CNc1ccc2nc(N)nc(N)c2c1 | 100 | 90 | 59 |
| CCCCNC(=O)[C@@H]1CCCN1C(=O)c1ccc(O)c(-c2ccc(Cl)c(Cl)c2)c1 | 98 | 92 | 0 |
| FC(F)(F)c1ccc2[nH]c(-c3ccc(-c4cccc(CN5CCN(c6ccncc6)CC5)c4)cc3)nc2c1.O=C(O)C(F)(F)F | 100 | 99 | 82 |
| COc1ccc(-c2cc(-c3ccc(S(C)(=O)=O)cc3)cnc2N)cn1 | 94 | 99 | 5 |

| Compound | Inhibition [1] [%] | Inhibition [2] [%] | Inhibition [3] [%] |
| --- | --- | --- | --- |
| Nc1nc(N)c2c(Oc3cccnc3)cccc2n1 | 93 | 0 | 65 |
| CCOC(=O)c1ccc(-n2c(C)cc(C=C3SC(=Nc4ccccc4)N(C4CCCC4)C3=O)c2C)cc1 | 98 | 61 | 2 |
| CCOC(=O)c1ccc(N2CCCCC2)c(NC(=O)C(Cl)(Cl)Cl)c1 | 96 | 97 | 11 |
| O=C(CN1CCN(C(C(=O)Nc2cc(C(F)(F)F)ccc2Cl)c2ccccc2)CC1)NC1CC1 (stereo not drawn) | 95 | 93 | 0 |
| CN1CCC(Oc2ccc(CN3CC[C@H](NC(=O)c4cc(F)cc(F)c4)C3)c3ccccc23)C1.O=C(O)C(F)(F)F (stereo partly drawn) | 98 | 23 | 26 |
| O=C(CCNc1ccnc(NCCc2ccccc2)n1)Nc1ccccc1.O=C(O)C(F)(F)F | 89 | 19 | 7 |
| COc1cc(Nc2nc(N)c3cc(OC)c(OC)cc3n2)cc(OC)c1.Cl | 100 | 100 | 7 |
| CCc1nc(N)nc(N)c1-c1ccc(C(C)C)cc1 | 92 | 0 | 3 |
| COc1cc2c(=O)c(Cc3ccc(Cl)cc3)c(C)[nH]c2cc1F | 85 | 28 | 13 |
| COc1ccc(CNCc2cccc(-c3cccc(-c4nc5ccccc5[nH]4)c3)c2)cc1.O=C(O)C(F)(F)F | 100 | 50 | 24 |
| O=C(O)C(F)(F)F.c1cc(-c2ccc(CNCCc3ccncc3)cc2)cc(-c2nc3ccccc3[nH]2)c1 | 100 | 99 | 41 |
| CCOC(=O)c1ccc(NC(=O)NNC(=O)c2ccc(CCN3CCC(c4nc(COCC(F)(F)F)c(-c5ccc(F)cc5)o4)CC3)cc2)cc1 | 100 | 67 | 10 |
| O=C(Nc1ccc(OC2CCN(Cc3ccc(F)cc3)CC2)c(Cl)c1)c1cccs1.O=C(O)C(F)(F)F | 95 | 96 | 7 |
| Cc1[nH]c(C)c(-c2ccc(OCc3cc(C(F)(F)F)cc(C(F)(F)F)c3)nc2)c(=O)c1Br | 98 | 96 | 28 |
| CCc1ccc(C2CCN(CCCCNC(=O)c3ccc(NC(=O)c4ccc(Cl)cc4)cc3)CC2)cc1 | 100 | 63 | 15 |
| Cc1cc(NC2CCCC2)nc(Nc2ccccc2F)n1 | 97 | 53 | 24 |
| COc1cccc(-c2ccc(C(=O)NC3CCN(Cc4ccc(C(C)(C)C)cc4)CC3)s2)c1.O=C(O)C(F)(F)F | 85 | 23 | 43 |
| COc1ccc(-c2nc(NC(=O)CS(=O)(=O)c3ccc(C)cc3)sc2C)cc1 | 100 | 94 | 56 |
| COc1nc2c(CCN3CC[C@@H](NCc4cc(C#N)c5c(c4)CCO5)[C@@H](O)C3)ccnc2cc1F.Cl | 92 | 35 | 21 |
